# Results filed as inconclusive are left out. A call without a number means that no potency is given here. Active and inactive are the calls of the source. The call rests on the fitted dose curve; in most records, active means well fitted curve in the direction sought with a large enough effect; inconclusive means small, poorly fitted or top-dose-only effect, or another doubt; inactive means no such curve, though single readings can be large; an effect the other way counts as inactive or inconclusive.
# Assays:
# [1] = biological target: Glutathione peroxidase 1 (Homo sapiens) (UniProt P07203); test: Primary qHTS Assay for Inhibitors of Recombinant Selenoprotein Glutathione Peroxidase 1 (GPX1) (AID 1845191); further: nearly all actives have a fitted effect of over 65% in size; further: potency means the concentration at half of the fitted maximal effect
# Outline: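 GR-coupled assay: compounds preincubated 30 min at room temperature with GPX1, then reaction started with CHP; final 10 nM GPX1, 1 mM GSH, 0.5 mM CHP, 0.5 mM NADPH, 100 nM GR, 0.01% BSA, pH 7.5 Tris buffer. NADPH fluorescence (340/450 nm) read at 0 and 15 min.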
# [2] = Quantitative High-Throughput drug screen in 47 multiple myeloma cell lines against the NCATS MIPE library collection: FR4_PLB cell viability assay (AID 1918924; further: nearly all actives have a fitted effect of over 35% in size; further: potency means the concentration at half of the fitted maximal effect)
# Outline: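 Inhibition of cell viability is measured here. Each line was plated at 500 cells per well, treated with MIPE 4.0 drugs, kept 48 hours at 37C, then assayed for ATP content by CellTiter-Glo luminescence.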
# [3] = Quantitative High-Throughput drug screen in 47 multiple myeloma cell lines against the NCATS MIPE library collection: Delta47_JCRB cell viability assay (AID 1918925; further: nearly all actives have a fitted effect of over 45% in size; further: potency means the concentration at half of the fitted maximal effect)
# Outline: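 CellTiter-Glo luminescence (ATP) after 48 h compound exposure, 37C/5% CO2; 500 cells/well; MIPE 4.0 approved/investigational drugs pinned in; DMSO = 100%, media only = 0% viability.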
# [4] = biological target: Phospholipid hydroperoxide glutathione peroxidase GPX4 (Homo sapiens) (UniProt P36969); test: Primary qHTS Assay for Inhibitors of Recombinant Selenoprotein Glutathione Peroxidase 4 (GPX4) (AID 1845192); further: nearly all actives have a fitted effect of over 65% in size; further: potency means the concentration at half of the fitted maximal effect
# Outline: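 GR-coupled assay: recombinant GPX4 preincubated 30 min with compound at room temperature; final 200 nM GPX4, 1 mM GSH, 0.5 mM cumene hydroperoxide, 0.5 mM NADPH, 100 nM GR, 0.01% BSA, pH 7.5 Tris. NADPH fluorescence (340/450 nm) read at 0 and 15 min.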
# [5] = biological target: Luciferin 4-monooxygenase (Photinus pyralis) (UniProt P08659); test: Primary firefly luciferase (FLuc) qHTS assay for identification of artifact compounds. (AID 1845220); further: nearly all actives have a fitted effect of over 60% in size
# Outline: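 Titrated compounds were incubated 15 min at RT, protected from light, with luciferin and ATP at 10 uM; reaction started with 10 nM FLuc, luminescence imaged at 5 min, and concentration-response fitted by Hill equation.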
# [6] = Primary fluorescence-based thiol-reactive (MSTI) qHTS assay for identification of artifact compounds. (AID 1845221); further: nearly all actives have a fitted effect of over 65% in size; further: potency means the concentration at half of the fitted maximal effect
# Outline: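 Thiol-reactive compounds detected by quenching of 4 uM MSTI fluorescence (525/598 nm) after 1 h room-temperature dark incubation in PBS pH 7.4, 2% DMSO. qHTS titration; percent inhibition Hill-fitted against Acetyl-MSTI/MSTI controls.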
# [7] = system: Nanoluciferase (engineered Oplophorus gracilirostris luciferase); test: Primary Nanoluciferase (NLuc) qHTS assay for identification of artifact compounds. (AID 1845222);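 further: NLuc secreted into diluted conditioned medium of S16 cells; series mostly up to about 54 µM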
# Outline: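 qHTS format, against NLuc in S16 cell-conditioned medium. Nano-Glo substrate 1:100 was added after 15 min at room temperature. Luminescence was taken after a further 5 min.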
# [8] = Primary redox qHTS assay for identification of artifact compounds. (AID 1845223)
# Outline: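 Amplex Red (25 uM) and HRP (250 mU/mL) in HBSS, with compounds for 15 min, then 250 uM DTT for 30 min, room temperature, dark. Fluorescence 525/598 nm read; normalized to DMSO and 10 uM DA3003; Hill fit.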
# Sequence of Glutathione peroxidase 1 (Homo sapiens) (P07203 whole entry, looked up): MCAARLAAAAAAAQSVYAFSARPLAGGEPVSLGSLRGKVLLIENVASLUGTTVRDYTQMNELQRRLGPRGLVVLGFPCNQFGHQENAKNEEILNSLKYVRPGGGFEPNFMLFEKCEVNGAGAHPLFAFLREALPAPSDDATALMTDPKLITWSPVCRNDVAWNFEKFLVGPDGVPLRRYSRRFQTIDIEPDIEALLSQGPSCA
# Sequence of Phospholipid hydroperoxide glutathione peroxidase GPX4 (Homo sapiens) (P36969 whole entry, looked up): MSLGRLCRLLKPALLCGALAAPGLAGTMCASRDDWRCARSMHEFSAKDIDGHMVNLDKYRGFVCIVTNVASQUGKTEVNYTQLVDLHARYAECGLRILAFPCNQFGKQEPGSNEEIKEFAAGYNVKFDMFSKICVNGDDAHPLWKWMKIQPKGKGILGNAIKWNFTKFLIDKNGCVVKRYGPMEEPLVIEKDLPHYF
structure (smiles),measurement,setting,value
O=C(O)CCC=CCC[C@@H]1[C@H](N2CCCCC2)[C@@H](O)C[C@@H]1OCc1ccc(-c2ccccc2)cc1,Potency,[1],inactive
same,Potency,[2],inactive
same,Potency,[3],inactive
CC(C)C[C@H](NC(=O)c1cc2ccccc2s1)C(=O)N1CCN(C(=O)[C@H](CO)NS(=O)(=O)c2ccc(Cl)cc2Cl)CC1,Potency,[1],inactive
same,Potency,[4],inactive
same,Potency,[3],26.4 µM (active)
COc1cc2ncnc(Nc3cc(Br)c(O)c(Br)c3)c2cc1OC,Potency,[4],inactive
same,Potency,[5],inactive
same,Potency,[6],6.7 µM (active)
same,Potency,[7],inactive
same,outcome,[8],inactive
CC(C)(O)CC(=O)NCCn1ccc2ncnc(Nc3ccc(Oc4cccc(C(F)(F)F)c4)c(Cl)c3)c21,Potency,[4],inactive
same,Potency,[6],inactive
same,Potency,[7],inactive
same,outcome,[8],inactive
same,Potency,[2],26.4 µM (active)
same,Potency,[3],18.7 µM (active)
Cn1c(=O)c(Oc2ccc(F)cc2F)cc2cnc(NC3CCOCC3)nc21,Potency,[1],16.3 µM (active)
same,Potency,[2],inactive
CO[C@@H]1C(N(C)C(=O)c2ccccc2)C[C@H]2O[C@]1(C)n1c3ccccc3c3c4c(c5c6ccccc6n2c5c31)C(=O)NC4=O (some centres not stated),Potency,[1],inactive
same,Potency,[4],18 µM (active)
same,Potency,[3],1.87 µM (active)
CCOc1ccccc1N=Nc1c(C)[nH]n(-c2nc(-c3ccccc3)cs2)c1=O,Potency,[1],inactive
same,Potency,[4],inactive
same,Potency,[3],inactive
Cc1cccc(Nc2nc(N[C@@H]3CCCC[C@H]3N)ncc2C(N)=O)c1,Potency,[1],inactive
same,Potency,[4],inactive
same,Potency,[3],0.187 µM (active)
CCOC(=O)N1c2ccc(C(F)(F)F)cc2[C@@H](N(Cc2cc(C(F)(F)F)cc(C(F)(F)F)c2)C(=O)OC)C[C@H]1CC,Potency,[4],inactive
Cc1cccc(-c2[nH]c(C(C)(C)C)nc2-c2ccc3c(c2)OCO3)n1,Potency,[1],inactive
same,Potency,[4],inactive
same,Potency,[2],29.6 µM (active)
same,Potency,[3],1.32 µM (active)
N#CC(c1ccc(Cl)cc1)c1c(Cl)cc(-n2ncc(=O)[nH]c2=O)cc1Cl (configuration not stated),Potency,[1],inactive
same,Potency,[2],inactive
same,Potency,[3],23.5 µM (active)
COc1ccc2nc3cc(Cl)ccc3c(Nc3cc(CN4CCCC4)c(O)c(CN4CCCC4)c3)c2n1,Potency,[1],inactive
same,Potency,[2],23.5 µM (active)
same,Potency,[3],16.6 µM (active)
C[C@@H]1CCO[C@H]2Cn3cc(C(=O)NCc4ccc(F)cc4F)c(=O)c(O)c3C(=O)N12,Potency,[4],inactive
same,Potency,[5],inactive
same,Potency,[7],inactive
same,outcome,[8],inactive
same,Potency,[2],37.2 µM (active)
O=C(Nc1cccc(C(F)(F)F)c1)Nc1cc(S(=O)(=O)NC2CC2)ccc1-c1ccsc1,Potency,[4],inactive
same,Potency,[5],inactive
same,Potency,[6],inactive
same,Potency,[7],inactive
same,outcome,[8],inactive
CNc1nc(Nc2ccc(C(=O)N3CCOCC3)cc2OC)ncc1Cl,Potency,[4],inactive
same,Potency,[6],inactive
same,Potency,[7],inactive
same,outcome,[8],inactive
same,Potency,[2],inactive
same,Potency,[3],inactive
CC[C@@H]([C@H](C)O)n1ncn(-c2ccc(N3CCN(c4ccc(OCC5CO[C@@](Cn6cncn6)(c6ccc(F)cc6F)C5)cc4)CC3)cc2)c1=O (some centres not stated),Potency,[4],inactive
CC(C)C[C@@H](C(=O)N[C@H](C(=O)OC1CCCC1)c1ccccc1)[C@H](O)C(=O)NO,Potency,[1],inactive
same,Potency,[4],inactive
same,Potency,[3],20.9 µM (active)
CCC(=O)NCC[C@@H]1CCc2ccc3c(c21)CCO3,Potency,[1],inactive
same,Potency,[4],inactive
same,Potency,[3],inactive
O=C1NC(=O)C(c2cnc3ccccn23)=C1c1cn2c3c(cccc13)CN(C(=O)N1CCOCC1)CC2,Potency,[4],inactive
same,Potency,[5],inactive
same,Potency,[2],0.0053 µM (active)
same,Potency,[3],1.05 µM (active)
O=C(O)Cc1cccc(OCCCN(Cc2cccc(C(F)(F)F)c2Cl)CC(c2ccccc2)c2ccccc2)c1,Potency,[1],inactive
same,Potency,[2],inactive
CC(=O)NCCC(=O)N[C@@H](CCC(N)=O)C(=O)N[C@@H](CO)C(=O)N[C@@H](CCC(N)=O)C(=O)N[C@@H](CCC(N)=O)C(=O)N[C@H](C(=O)N[C@@H](Cc1ccccc1)C(=O)N[C@]1(C)CCCCCCC=CCCC[C@@](C)(C(=O)N[C@@H](CCC(N)=O)C(=O)N[C@@H](CC(N)=O)C(N)=O)NC(=O)[C@H](CC(C)C)NC(=O)[C@H](CC(C)C)NC(=O)[C@@H](CCCNC(=N)N)NC(=O)[C@H](Cc2c[nH]c3ccccc23)NC(=O)[C@H](CC(C)C)NC(=O)[C@H](CC(N)=O)NC1=O)[C@H](C)O,Potency,[1],inactive
same,Potency,[4],inactive
same,Potency,[3],20.9 µM (active)
O[C@@H](COc1cccc2ncccc12)CN1CCN(C2c3ccccc3[C@@H]3[C@H](c4ccccc42)C3(F)F)CC1 (some centres not stated),Potency,[4],inactive
same,Potency,[5],inactive
same,Potency,[6],inactive
same,Potency,[7],inactive
same,outcome,[8],inactive
same,Potency,[2],23.5 µM (active)
same,Potency,[3],16.6 µM (active)
O=C(CCCN1CCN(c2ccc(F)cc2)CC1)NC1c2ccccc2CSc2ccccc21 (configuration not stated),Potency,[1],inactive
same,Potency,[5],inactive
same,Potency,[6],inactive
same,Potency,[7],inactive
same,outcome,[8],inactive
same,Potency,[3],5.26 µM (active)
OC(c1cc(C(F)(F)F)nc2c(C(F)(F)F)cccc12)C1CCCCN1 (configuration not stated),Potency,[1],inactive
same,Potency,[4],inactive
same,Potency,[3],26.4 µM (active)

# Source: PubChem BioAssay (NCATS)
